# TTR transcr act: activators of transthyretin transcription; actives 1.3% (n = 92,000); AID 1117267; SH-SY5Y TTR promoter Gaussia luciferase, luminescence; 100% = recombinant luciferase protein wells; activation, % at 16.7 µM;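 active = activation above the mean of all tested compounds plus 3 SD, cut at about 9.5% in these data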;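 also: cells exposed to compounds for one day before reading; 0% = median of all test compound wells on the plate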
# TTR inh HuH7: decreases TTR transcription in HuH7 cells in activator counter-screen | AID 1117279 | shares compounds with TTR transcr act | inhibition, % at 16.7 µM | HuH7 TTR promoter-Gaussia luciferase reporter, luminescence | actives 4% (n = 1,100);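 active = average inhibition above the solvent-only control wells' mean plus 3 SD, cut at about 15% in these data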;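 also: 0% = cells with DMSO only and 100% = cells with inhibitor control FD; inhibitors lower well luminescence so higher value means more inhibition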
# TTR act confirm: human TTR transcription activation, confirmation; shares compounds with TTR transcr act; SHSY5Y TTR promoter Gaussia luciferase, luminescence; 100% = purified Lucia enzyme wells, no cells; activation, % at 16.7 µM; 1,100 tested, under 10 active;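 active = mean activation above a set limit taken from the earlier primary screen, cut at about 11% in these data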;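 also: 0% = DMSO-treated cells and 100% = recombinant Lucia luciferase without cells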
# An asterisk follows results filed as active. This excerpt belongs to a sample that is enriched for hits.
SMILES,TTR transcr act,others
O=C(COc1c(Cl)cc(Cl)cc1Cl)N/N=C/c1ccc[nH]1,9.1,
CC(=NCCc1ccccc1)C1=C(O)COC1=O,12.7*,TTR inh HuH7=-12.6;TTR act confirm=0.0
O=C(COc1ccc(F)c(Cl)c1)NC(=O)NC1CCCC1,-0.3,
COc1cc(/C=C(\C#N)C(=O)Nc2ccccn2)ccc1O,1.3,
Cc1ccc2c(c1)C1CS(=O)(=O)N(Cc3ccccc3)C(=O)N1C2 (stereo not given),1.1,
CCOC(=O)[C@@]12CCC3=C1N(CCC3)C(=O)[C@H](CC(=O)NCc1ccc(OC)c(OC)c1)C2,-0.7,
C[C@@H]1O[C@@H](O[C@@H]2[C@@H](O)[C@H](OCCc3ccc(O)c(O)c3)O[C@H](CO)[C@H]2OC(=O)/C=C/c2ccc(O)c(O)c2)[C@H](O)[C@H](O)[C@H]1O,-1.4,
Cc1ccc2c(C)c(C(=O)N3CCN(C4CCS(=O)(=O)C4)CC3)oc2c1C (stereo not given),3.8,
O=C1N2CCc3ccccc3C2CS(=O)(=O)N1CCc1ccccc1 (stereo not given),-0.9,
C=CC[C@@H](CC(=O)OC(C)(C)C)C(=O)OC[C@@H]1CCCN1C(=O)[C@H](CC=C)CC(=O)NCCO,-0.2,
OCc1nc2ccccc2n1CC(O)Cn1ccc2ccccc21 (stereo not given),-4.6,
OC(CNCCNc1ncccc1C(F)(F)F)Cn1ccc2ccccc21 (stereo not given),-0.8,
Cc1ccc(C(=O)CNc2ccc(C)cc2C)cc1,5.4,
COc1ccc(-c2cc(=O)c3c(C)cc(O)cc3o2)cc1,-2.2,
CCCCNC(=O)O[C@H]1CC[C@@]23CCCN2C(=O)CCC[C@H]3[C@H]1CCC,2.7,
Fc1ccc(CNCc2ccc3c(c2)OCO3)cc1,-0.6,
Cc1ccccc1NC(=O)C12CC3CCC1(C)C3(C)CO2 (stereo not given),14.0*,TTR inh HuH7=-14.5;TTR act confirm=0.0
Cc1ccc(NCCC(=O)c2cccc([N+](=O)[O-])c2)c(C)c1,16.4*,TTR inh HuH7=-1.9;TTR act confirm=-0.1
COc1ccc(C(=O)N2CCN(C)C(C)C2)cc1OC1CCN(C(C)=O)CC1 (stereo not given),-0.3,
C[C@@H]1[C@H](c2ccccc2)OC(O)([C@H](Cc2ccccc2)NC(=O)OC(C)(C)C)CN1C (stereo not given in full),-1.4,
COc1ccc(-c2cn(-c3ccc(Cl)cc3)c3[n+]2CCCCC3)cc1,11.9*,TTR inh HuH7=0.1;TTR act confirm=0.6
COc1ccc(N2CCN(CCCNC(=O)Cn3c(=O)c4cccn4c4cccnc43)CC2)c(OC)c1,-1.1,
CCCC1CCC2(CC1)CCC2OC(=S)Nc1ccccc1C(F)(F)F (stereo not given),-0.2,
O=S(=O)(c1ccccc1)C1CC1(c1ccccc1)c1ccccc1 (stereo not given),13.6*,TTR inh HuH7=-3.5;TTR act confirm=-0.1
COc1ccccc1-n1c(CNC(=O)c2ccc(S(=O)(=O)N3CCCCC3)cc2)n[nH]c1=S,0.8,
SMILES,TTR transcr act,others
CCOC(=O)c1ccc(NC(=O)CN2C(=O)NC3(CCCCCC3)C2=O)cc1,-1.3,
C=CCn1c(C)cc(C(=O)CSc2nnc3c(Cl)cc(Cl)cn23)c1C,21.6*,TTR inh HuH7=-13.2;TTR act confirm=0.3
CCCC(=O)NC(c1ccc(OCC)cc1)c1ccc(OC)c(OC)c1 (stereo not given),-1.1,
Cc1ccccc1Nc1cccc2nonc12,18.2*,TTR inh HuH7=-8.7;TTR act confirm=2.4
COc1ccc(/C=C/C(=O)OCc2csc(-c3ccccc3)n2)cc1OC,-1.2,
C[C@@H]1CN([C@H](C)CO)C(=O)CCCn2nncc2CO[C@@H]1CN(C)S(=O)(=O)c1ccccc1F,0.7,
COCCNC(=O)C(c1ccc(F)cc1)N(CC1CCCO1)C(=O)CCC(=O)Nc1ccccn1 (stereo not given),-0.3,
CCOC(=O)C(=O)Nc1ccccc1C(=O)OCC,3.8,
CC(NC(=O)[C@H](C)NC(=O)c1ccco1)c1ccc(S(N)(=O)=O)cc1 (stereo not given in full),-1.0,
COC(=O)c1c(-c2ccc(C(C)(C)C)cc2)csc1NC(=O)C1C2CCC(O2)C1C(=O)O (stereo not given),1.5,
COc1ccccc1N1CCN(C(=O)CSc2nc3ccccc3nc2N2CCC(C)CC2)CC1,-0.9,
COc1cccc(CN2CCN(S(=O)(=O)c3ccccc3)CC2)c1OC,8.1,
O=C(Cc1ccc(F)cc1)NC1CCSC1=O (stereo not given),1.6,
O=C(O)c1ccc(COc2ccccc2/C=C2\NC(=O)N(Cc3ccc(F)cc3)C2=O)cc1,8.7,
CCOCCCNS(=O)(=O)c1ccc(OC)c(Cl)c1Cl,11.9*,TTR inh HuH7=-21.1;TTR act confirm=-0.7
O=C(N/N=C/c1ccc([N+](=O)[O-])o1)C(=O)Nc1ccc(C(=O)O)cc1,3.0,
Cc1ccc(C(=O)CC2SC(N)=NC2=O)cc1 (stereo not given),20.3*,TTR inh HuH7=-6.8;TTR act confirm=2.5
COc1ccc(C(C)(O)c2nc(-c3cccs3)cs2)cc1 (stereo not given),-3.5,
Cn1cccc1/C=N/NC(N)=S,0.5,
COc1cccc(-c2csc(NC(=O)C3CC3)n2)c1,10.9*,TTR inh HuH7=32.9*;TTR act confirm=-1.2
O=C(Nc1ccc(-c2cnco2)cc1)c1ccc(Cl)cc1,3.8,
CC(=O)c1c(C)[nH]c(C(=O)CN2CCN(S(=O)(=O)c3ccccc3[N+](=O)[O-])CC2)c1C,-2.9,
CCN(Cc1ccc2c(c1)OCCO2)C(=O)CSc1nc(C)nc2sc(C)c(C)c12,2.0,
CC1(C(=O)Nc2ccc3ccccc3c2)CCC(=O)N1CC(F)(F)F (stereo not given),13.1*,TTR inh HuH7=-13.7;TTR act confirm=0.6
CCSc1nc(C)c(C(C)=O)cc1C#N,0.0,
SMILES,TTR transcr act,others
C[C@@H]1CN([C@@H](C)CO)C(=O)CCCn2nncc2CO[C@H]1CN(C)Cc1ccc2c(c1)OCCO2,2.4,
O=C(Nc1c(F)cc(F)cc1Br)c1cc(S(=O)(=O)N2CCN(c3ccccn3)CC2)ccc1F,10.6*,TTR inh HuH7=1.2;TTR act confirm=-0.6
CN(CC(=O)Nc1ccccc1Br)C(=O)c1ccncc1,-0.2,
CCOC(=O)/C(=C\c1ccc(C)cc1)NC(=O)c1ccccc1,3.5,
Cn1nccc1C(=O)Nc1nnc(C2CC2)s1,-1.0,
O=[N+]([O-])c1ccccc1CNCCO,-1.5,
Cc1onc(C(=O)N2CCN(C(c3ccccc3)c3ccccc3)CC2)c1Br,-0.6,
COC(=O)[C@@H]1N=C(c2ccc(OC)cc2)O[C@]12C(=O)N(Cc1cn(Cc3ccccc3)nn1)c1cccc(Cl)c12,-0.2,
CC(=O)Nc1ccc(NC(=O)Cn2ccc([N+](=O)[O-])n2)cc1,1.1,
O=C1CN(C(=O)CSc2nnc(C3CC3)n2-c2ccccc2)c2ccccc2N1,-1.2,
CC(=O)Nc1nc(-c2ccc(Cl)cc2)nc(C)c1C(C)=O,35.8*,TTR inh HuH7=-6.2;TTR act confirm=-0.3
COc1cc(S(=O)(=O)NC2CCCCC2C)ccc1Cl (stereo not given),3.3,
Cc1ccc(NC(=O)CCc2c[nH]c3ccccc23)nc1,3.1,
O=C(NC1CCCC1)c1ccc(CS(=O)Cc2ccccc2Cl)o1 (stereo not given),2.1,

# Bioassay records (PubChem BioAssay)
